Assay results from the supplement of paper PMC11732987, “Enantioselective OTUD7B fragment discovery through chemoproteomics screening and high-throughput optimisation” (Communications Chemistry, 2025).

Legend:
Assay in all cases: log2 ratio of Biotin-Ahx-Ub-VS probe labelling (fragment/DMSO); higher = less target engagement (more negative = stronger competition), active = hit call of the paper (q ≤ 0.05, log2 ratio ≤ -1)
Settings in all cases: compound concentration: 200 uM; treatment time: 3 h
USP42 = molecular target: T1, USP42 (UniProt Q9H9J4)
T1 sequence (whole entry): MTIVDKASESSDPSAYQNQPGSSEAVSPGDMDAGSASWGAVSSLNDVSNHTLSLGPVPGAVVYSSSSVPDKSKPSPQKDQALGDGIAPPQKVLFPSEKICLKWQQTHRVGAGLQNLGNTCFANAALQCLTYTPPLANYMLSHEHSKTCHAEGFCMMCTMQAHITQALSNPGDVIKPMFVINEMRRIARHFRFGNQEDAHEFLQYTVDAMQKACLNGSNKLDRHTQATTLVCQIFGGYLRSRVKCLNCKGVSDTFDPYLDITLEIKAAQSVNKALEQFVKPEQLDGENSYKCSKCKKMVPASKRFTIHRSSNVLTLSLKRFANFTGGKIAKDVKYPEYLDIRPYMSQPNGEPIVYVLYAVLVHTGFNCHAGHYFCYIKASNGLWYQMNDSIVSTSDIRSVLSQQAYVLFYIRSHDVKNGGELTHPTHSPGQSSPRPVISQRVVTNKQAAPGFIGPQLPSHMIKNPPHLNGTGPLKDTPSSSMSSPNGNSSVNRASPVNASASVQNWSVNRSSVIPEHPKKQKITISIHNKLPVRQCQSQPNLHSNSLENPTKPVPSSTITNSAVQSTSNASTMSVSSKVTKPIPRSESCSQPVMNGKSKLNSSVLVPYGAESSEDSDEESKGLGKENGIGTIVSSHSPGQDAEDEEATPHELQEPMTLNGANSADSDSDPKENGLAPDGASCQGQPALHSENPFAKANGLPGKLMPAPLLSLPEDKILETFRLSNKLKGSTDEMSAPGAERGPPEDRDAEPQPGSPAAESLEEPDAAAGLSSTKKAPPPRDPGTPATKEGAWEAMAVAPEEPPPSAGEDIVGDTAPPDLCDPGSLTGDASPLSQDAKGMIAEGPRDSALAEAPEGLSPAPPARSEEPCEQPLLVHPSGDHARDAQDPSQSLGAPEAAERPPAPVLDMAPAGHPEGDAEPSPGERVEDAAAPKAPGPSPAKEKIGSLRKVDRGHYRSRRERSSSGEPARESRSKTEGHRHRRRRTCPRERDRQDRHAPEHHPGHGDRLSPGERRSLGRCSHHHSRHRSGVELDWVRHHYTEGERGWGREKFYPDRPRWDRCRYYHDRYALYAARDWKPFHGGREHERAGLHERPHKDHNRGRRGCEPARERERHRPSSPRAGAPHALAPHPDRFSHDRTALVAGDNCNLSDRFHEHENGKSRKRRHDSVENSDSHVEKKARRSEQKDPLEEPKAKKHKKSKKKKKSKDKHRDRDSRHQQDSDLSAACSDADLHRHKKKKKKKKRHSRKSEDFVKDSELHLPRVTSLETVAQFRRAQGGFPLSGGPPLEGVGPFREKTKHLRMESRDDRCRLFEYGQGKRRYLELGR
Method in brief: (§1)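 Triplicate samples of HEK293T lysate, 495 µg each, received fragment at 200 µM or vehicle for 3 h, followed by Biotin-Ahx-Ub-VS (0.5 µM final) for 1 h. After NeutrAvidin enrichment of labelled DUBs and LysC/trypsin digestion, peptides were run by diaPASEF LC-MS/MS. The values are average log2 fragment/vehicle ratios from global-median-normalised Spectronaut label-free quantities, tested by unpaired t-test on proteins having ≥2 unique peptides.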

USP46 = USP46 (UniProt P62068)
Sequence of USP46 (P62068 whole entry): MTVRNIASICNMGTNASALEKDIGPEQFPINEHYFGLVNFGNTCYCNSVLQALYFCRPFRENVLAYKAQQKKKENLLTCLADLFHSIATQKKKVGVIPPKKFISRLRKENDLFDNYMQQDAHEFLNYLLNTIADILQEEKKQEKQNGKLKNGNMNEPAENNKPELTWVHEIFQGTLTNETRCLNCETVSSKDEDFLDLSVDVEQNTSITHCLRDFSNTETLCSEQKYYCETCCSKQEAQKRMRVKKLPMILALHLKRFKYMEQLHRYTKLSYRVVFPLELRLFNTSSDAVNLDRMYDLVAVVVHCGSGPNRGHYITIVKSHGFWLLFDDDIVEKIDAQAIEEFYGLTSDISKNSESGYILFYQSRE
Method in brief: as §1

USP47 = molecular target: T2, USP47 (UniProt Q96K76)
T2 sequence (whole entry): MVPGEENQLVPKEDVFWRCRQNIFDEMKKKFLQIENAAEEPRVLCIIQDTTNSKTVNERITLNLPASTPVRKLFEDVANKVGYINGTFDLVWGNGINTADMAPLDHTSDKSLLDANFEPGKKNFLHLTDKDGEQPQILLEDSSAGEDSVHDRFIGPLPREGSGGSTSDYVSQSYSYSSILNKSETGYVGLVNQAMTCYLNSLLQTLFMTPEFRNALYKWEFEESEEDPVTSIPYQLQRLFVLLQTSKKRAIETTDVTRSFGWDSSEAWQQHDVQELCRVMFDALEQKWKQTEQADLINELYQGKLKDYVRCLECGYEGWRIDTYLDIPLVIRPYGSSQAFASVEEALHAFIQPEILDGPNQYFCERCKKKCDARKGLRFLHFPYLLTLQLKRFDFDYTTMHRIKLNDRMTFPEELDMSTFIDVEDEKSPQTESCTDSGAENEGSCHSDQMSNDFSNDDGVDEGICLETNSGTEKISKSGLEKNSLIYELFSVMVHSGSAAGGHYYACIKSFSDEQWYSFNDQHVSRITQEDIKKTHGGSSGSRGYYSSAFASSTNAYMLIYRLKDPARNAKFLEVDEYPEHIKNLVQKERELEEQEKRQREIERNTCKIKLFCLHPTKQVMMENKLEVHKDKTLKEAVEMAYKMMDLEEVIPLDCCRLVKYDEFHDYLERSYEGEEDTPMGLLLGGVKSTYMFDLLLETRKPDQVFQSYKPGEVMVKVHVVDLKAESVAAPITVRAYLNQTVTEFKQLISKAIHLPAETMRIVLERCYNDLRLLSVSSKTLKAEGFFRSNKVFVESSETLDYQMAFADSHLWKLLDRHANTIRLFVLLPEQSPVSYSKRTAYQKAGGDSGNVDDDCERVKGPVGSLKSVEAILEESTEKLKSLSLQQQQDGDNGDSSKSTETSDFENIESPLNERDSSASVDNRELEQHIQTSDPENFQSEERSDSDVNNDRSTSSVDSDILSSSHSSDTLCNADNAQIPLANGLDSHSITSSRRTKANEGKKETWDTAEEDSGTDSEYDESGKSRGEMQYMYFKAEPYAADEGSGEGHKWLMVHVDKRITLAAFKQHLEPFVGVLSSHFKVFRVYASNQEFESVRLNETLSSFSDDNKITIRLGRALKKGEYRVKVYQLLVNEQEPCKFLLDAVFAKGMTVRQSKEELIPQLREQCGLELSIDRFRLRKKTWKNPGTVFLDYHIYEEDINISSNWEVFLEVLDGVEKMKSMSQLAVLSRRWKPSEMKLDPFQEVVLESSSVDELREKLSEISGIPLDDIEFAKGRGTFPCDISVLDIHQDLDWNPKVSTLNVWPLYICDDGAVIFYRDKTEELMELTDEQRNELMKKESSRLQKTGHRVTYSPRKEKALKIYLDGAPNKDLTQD
Method in brief: as §1

USP48 = molecular target: T3, USP48 (UniProt Q86UV5)
T3 sequence (whole entry): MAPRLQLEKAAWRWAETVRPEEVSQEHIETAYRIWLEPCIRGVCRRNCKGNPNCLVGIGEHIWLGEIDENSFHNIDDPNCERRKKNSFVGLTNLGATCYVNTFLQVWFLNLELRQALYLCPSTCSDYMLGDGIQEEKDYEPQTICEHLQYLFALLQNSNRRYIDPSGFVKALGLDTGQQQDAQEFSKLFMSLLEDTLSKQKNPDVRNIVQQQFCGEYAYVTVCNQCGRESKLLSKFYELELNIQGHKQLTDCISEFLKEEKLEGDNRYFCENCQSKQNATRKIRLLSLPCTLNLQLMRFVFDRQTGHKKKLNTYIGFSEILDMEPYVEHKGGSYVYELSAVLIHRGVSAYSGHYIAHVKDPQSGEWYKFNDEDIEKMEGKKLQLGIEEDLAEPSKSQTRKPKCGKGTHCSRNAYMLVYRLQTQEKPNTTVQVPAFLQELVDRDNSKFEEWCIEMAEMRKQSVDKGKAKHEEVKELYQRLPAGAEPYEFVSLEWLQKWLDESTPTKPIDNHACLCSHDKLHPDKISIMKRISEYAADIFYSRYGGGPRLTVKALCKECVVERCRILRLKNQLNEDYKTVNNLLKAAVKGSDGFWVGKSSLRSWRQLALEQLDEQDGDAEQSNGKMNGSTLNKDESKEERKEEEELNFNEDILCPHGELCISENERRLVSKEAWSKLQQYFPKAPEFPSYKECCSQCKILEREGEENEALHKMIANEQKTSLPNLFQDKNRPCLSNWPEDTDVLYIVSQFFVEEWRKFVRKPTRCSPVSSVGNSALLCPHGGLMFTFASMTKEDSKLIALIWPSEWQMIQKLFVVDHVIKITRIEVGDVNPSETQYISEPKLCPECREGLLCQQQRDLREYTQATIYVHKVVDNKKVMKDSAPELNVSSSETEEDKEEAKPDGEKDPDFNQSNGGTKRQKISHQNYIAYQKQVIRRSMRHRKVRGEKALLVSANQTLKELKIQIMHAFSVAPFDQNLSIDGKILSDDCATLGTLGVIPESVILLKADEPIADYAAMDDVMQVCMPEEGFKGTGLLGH
Method in brief: as §1

USP5 = molecular target: T4, USP5 (UniProt P45974)
T4 sequence (whole entry): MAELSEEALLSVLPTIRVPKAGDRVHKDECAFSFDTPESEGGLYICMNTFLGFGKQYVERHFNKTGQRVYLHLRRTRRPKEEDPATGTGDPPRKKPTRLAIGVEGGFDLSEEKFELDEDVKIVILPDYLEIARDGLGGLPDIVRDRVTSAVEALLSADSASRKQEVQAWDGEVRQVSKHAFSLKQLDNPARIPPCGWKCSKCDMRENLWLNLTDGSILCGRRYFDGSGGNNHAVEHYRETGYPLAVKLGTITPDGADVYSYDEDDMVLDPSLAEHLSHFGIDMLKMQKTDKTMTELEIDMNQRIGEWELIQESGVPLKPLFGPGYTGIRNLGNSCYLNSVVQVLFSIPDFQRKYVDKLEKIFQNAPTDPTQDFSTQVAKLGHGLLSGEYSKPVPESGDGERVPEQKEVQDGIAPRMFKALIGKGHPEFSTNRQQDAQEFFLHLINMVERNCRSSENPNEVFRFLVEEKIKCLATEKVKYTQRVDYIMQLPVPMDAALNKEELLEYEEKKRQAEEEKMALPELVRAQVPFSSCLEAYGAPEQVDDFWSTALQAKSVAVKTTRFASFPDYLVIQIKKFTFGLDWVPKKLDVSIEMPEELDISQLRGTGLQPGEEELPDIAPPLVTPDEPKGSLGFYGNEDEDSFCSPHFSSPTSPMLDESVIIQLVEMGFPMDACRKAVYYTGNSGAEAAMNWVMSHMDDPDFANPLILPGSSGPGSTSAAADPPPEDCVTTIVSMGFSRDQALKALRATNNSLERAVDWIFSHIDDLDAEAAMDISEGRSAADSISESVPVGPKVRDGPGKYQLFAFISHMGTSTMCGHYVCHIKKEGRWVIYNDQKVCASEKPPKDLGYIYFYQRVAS
Method in brief: as §1

USP54 = USP54 (UniProt Q70EL1)
Sequence of USP54 (Q70EL1 whole entry): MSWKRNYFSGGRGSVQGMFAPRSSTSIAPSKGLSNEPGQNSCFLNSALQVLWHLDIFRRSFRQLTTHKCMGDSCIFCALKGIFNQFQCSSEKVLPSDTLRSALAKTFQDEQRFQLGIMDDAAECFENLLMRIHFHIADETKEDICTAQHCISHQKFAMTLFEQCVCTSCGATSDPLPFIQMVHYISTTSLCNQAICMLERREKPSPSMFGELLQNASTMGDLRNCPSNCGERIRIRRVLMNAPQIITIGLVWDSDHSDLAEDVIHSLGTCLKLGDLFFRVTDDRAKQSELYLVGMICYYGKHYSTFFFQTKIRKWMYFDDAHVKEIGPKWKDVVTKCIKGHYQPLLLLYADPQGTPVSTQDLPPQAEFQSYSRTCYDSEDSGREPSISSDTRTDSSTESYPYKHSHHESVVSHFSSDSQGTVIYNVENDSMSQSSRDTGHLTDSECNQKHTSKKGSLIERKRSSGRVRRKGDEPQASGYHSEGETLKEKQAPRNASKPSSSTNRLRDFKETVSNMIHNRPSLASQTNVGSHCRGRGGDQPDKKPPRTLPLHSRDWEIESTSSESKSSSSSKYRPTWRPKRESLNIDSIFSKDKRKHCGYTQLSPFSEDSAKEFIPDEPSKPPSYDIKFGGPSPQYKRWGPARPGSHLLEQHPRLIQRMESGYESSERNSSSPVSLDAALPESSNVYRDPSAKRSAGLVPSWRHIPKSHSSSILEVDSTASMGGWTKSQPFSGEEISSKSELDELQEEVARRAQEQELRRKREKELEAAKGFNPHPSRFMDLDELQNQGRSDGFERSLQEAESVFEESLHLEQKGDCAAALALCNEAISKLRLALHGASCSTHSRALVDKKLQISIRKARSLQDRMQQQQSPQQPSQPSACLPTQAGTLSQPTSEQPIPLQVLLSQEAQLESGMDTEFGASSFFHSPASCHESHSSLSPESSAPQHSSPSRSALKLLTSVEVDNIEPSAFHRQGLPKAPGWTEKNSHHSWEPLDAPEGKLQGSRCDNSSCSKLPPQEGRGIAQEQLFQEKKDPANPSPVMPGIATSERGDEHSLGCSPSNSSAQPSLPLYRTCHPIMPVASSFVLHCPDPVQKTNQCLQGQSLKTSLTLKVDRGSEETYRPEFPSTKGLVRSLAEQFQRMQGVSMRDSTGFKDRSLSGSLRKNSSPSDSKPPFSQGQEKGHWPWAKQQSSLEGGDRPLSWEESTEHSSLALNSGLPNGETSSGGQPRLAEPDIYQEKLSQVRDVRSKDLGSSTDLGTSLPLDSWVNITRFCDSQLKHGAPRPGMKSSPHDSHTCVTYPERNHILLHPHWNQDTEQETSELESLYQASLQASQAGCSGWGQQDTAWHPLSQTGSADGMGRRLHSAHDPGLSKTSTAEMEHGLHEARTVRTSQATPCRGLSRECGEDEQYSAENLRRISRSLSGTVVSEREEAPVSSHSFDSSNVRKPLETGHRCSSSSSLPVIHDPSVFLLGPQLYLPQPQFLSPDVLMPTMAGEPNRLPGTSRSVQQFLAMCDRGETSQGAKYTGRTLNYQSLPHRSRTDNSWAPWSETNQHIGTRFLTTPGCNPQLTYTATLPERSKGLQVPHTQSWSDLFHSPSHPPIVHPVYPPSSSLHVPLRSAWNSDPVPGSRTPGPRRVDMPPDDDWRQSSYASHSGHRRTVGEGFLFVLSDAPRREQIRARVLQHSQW
Method in brief: as §1

USP7 = USP7 (UniProt Q93009)
Method in brief: as §1

USP8 = molecular target: T5, USP8 (UniProt P40818)
T5 sequence (whole entry): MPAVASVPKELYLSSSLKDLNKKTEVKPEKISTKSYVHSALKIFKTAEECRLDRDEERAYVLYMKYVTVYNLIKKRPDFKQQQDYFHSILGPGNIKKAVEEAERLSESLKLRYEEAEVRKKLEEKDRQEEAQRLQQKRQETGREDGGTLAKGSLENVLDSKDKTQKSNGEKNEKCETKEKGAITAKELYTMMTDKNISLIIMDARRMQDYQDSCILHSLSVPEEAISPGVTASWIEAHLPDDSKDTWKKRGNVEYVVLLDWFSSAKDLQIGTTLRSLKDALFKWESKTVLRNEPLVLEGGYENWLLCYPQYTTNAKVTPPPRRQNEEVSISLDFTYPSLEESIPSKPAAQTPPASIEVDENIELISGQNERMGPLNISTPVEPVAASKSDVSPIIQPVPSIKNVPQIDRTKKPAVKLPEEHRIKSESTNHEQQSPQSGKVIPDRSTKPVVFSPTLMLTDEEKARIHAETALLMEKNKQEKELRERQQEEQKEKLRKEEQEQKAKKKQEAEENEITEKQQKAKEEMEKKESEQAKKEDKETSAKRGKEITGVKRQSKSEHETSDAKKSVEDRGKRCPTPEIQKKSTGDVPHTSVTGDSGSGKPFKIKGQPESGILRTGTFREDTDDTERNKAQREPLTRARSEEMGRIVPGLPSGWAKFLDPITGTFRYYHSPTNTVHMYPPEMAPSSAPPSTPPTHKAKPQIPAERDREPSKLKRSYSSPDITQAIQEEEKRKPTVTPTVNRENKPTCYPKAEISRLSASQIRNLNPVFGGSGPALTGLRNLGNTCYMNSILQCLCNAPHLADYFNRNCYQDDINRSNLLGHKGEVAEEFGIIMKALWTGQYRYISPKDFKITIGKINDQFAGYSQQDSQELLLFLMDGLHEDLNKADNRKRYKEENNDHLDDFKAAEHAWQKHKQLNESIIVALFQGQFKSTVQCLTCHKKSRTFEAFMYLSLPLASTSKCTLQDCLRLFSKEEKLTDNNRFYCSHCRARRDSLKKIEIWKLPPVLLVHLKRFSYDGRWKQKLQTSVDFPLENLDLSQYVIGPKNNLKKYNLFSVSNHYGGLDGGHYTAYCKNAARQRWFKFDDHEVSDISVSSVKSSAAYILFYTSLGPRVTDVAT
Method in brief: as §1

USP9X = USP9X (UniProt Q93008)
Sequence of USP9X (Q93008 whole entry): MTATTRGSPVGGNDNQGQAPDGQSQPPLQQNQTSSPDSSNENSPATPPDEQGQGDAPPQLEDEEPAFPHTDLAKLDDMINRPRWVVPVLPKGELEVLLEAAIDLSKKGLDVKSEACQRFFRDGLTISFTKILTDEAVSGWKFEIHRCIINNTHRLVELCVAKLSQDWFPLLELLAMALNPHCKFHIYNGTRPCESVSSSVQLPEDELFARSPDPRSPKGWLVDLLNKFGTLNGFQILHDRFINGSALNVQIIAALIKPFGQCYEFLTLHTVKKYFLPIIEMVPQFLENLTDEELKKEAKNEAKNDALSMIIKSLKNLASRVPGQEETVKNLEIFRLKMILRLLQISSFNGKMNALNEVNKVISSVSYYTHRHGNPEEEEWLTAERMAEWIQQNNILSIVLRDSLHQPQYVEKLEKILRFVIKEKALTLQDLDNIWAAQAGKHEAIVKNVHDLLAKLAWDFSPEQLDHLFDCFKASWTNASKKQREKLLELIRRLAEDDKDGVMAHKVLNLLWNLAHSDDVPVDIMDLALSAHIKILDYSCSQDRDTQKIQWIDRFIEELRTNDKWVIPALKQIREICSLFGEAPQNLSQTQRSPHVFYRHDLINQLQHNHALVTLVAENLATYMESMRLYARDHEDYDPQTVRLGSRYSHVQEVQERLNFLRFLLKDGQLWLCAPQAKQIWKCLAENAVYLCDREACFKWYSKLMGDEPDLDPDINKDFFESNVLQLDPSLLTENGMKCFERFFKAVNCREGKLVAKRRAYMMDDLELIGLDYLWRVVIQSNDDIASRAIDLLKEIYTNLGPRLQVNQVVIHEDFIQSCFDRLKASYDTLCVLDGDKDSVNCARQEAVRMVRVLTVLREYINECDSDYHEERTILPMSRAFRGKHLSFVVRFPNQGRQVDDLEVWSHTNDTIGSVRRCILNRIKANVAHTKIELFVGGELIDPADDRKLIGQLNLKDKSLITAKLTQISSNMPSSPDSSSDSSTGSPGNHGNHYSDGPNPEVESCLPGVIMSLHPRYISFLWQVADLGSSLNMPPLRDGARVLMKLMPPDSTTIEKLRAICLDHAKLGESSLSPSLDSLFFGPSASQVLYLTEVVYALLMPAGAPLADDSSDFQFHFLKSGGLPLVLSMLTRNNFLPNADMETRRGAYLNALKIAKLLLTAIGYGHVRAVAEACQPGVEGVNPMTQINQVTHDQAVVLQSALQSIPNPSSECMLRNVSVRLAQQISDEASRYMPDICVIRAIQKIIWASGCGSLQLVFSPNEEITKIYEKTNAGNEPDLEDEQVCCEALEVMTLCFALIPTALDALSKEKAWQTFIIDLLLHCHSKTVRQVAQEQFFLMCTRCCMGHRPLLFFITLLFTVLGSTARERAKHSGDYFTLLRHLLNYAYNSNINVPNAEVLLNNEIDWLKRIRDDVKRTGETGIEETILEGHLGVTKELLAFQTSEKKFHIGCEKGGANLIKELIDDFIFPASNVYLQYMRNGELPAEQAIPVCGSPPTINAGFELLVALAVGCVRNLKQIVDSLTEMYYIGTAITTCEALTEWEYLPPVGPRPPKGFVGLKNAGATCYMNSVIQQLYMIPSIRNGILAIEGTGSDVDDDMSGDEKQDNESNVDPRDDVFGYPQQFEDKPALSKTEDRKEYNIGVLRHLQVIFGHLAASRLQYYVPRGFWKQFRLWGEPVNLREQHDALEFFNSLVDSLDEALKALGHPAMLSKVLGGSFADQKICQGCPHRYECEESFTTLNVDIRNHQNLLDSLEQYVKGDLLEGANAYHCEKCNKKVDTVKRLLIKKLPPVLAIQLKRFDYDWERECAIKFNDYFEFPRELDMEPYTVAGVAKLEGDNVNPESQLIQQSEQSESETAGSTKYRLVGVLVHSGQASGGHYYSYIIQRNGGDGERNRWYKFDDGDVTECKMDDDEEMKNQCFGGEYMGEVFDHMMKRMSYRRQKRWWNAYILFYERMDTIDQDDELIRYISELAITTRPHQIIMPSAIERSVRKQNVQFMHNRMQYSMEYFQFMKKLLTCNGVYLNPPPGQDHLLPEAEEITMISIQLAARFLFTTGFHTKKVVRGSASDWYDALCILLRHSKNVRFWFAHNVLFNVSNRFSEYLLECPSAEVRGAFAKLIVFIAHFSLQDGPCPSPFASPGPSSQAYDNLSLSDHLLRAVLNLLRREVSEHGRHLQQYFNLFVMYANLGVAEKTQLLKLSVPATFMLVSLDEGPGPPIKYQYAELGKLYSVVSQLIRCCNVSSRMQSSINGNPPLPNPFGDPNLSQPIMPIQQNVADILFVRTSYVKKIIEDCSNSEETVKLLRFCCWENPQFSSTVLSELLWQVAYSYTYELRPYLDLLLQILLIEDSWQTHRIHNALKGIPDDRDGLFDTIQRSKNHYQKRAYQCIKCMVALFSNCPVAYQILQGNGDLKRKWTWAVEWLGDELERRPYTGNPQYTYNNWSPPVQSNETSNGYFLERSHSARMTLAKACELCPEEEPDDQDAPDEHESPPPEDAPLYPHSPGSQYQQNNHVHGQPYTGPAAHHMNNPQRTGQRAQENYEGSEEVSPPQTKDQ
Method in brief: as §1

UniProt O00487 = molecular target: UniProt O00487
Sequence of UniProt O00487 (O00487 whole entry): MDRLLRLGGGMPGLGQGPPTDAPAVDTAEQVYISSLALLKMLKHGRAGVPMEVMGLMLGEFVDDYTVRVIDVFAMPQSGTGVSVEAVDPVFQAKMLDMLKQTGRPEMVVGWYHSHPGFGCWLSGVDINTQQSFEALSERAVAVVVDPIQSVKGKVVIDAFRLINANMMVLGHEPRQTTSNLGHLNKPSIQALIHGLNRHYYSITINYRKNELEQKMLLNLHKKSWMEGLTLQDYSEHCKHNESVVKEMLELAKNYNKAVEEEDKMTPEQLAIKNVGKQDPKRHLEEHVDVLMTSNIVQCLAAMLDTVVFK
Method in brief: as §1

Measured: log2 ratio of Biotin-Ahx-Ub-VS probe labelling

CN(C)C(=O)c1ccc(CNC(=O)CCl)cc1
inactive: USP42 -0.0843 | USP46 0.181 | USP47 0.119 | USP48 0.0435 | USP5 0.373 | USP54 0.152 | USP7 0.103 | USP8 -0.341 | USP9X 0.002 | UniProt O00487 -0.101
